The list shows a part of the results. Calls of active or inactive are those of the source.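 How the source made its calls, unless noted: active means GFP response above 150% of the DMSO level; inconclusive means fewer than 70 events counted for a yeast strain; inactive means the rest.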
Tests used:
[1] = RPL19A-GFP modulators, yeast TOR pathway, confirmation, cell-based, S. cerevisiae, flow cytometry, cherry picks, mother/daughter gates (AID 2270;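 active means GFP response below 50% of the DMSO control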); conditions: S. cerevisiae RPL19A-GFP strain, 3 h, at 10 µM, stronger effect = lower value, 100 = same GFP as DMSO wells
[2] = LAP4-GFP expression modulators in yeast, confirmation, cell-based, cherry picks, flow cytometry, mother/daughter gates (AID 2271;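 active means GFP response above 150% of the DMSO control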;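 further: ratio of sample to DMSO plate mean so 100% equals DMSO level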); conditions: S. cerevisiae LAP4-GFP strain, 3 h, at 10 µM, stronger effect = higher value, 100 means same as DMSO control
[3] = modulators of MEP2-GFP levels in yeast, confirmation, S. cerevisiae, flow cytometry GFP, cherry picks (AID 2272;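 active means GFP response above 150% of the DMSO control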;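 further: ratio of well signal to plate DMSO mean so 100% equals DMSO level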); conditions: S. cerevisiae MEP2-GFP strain, 3 h, at 10 µM, stronger effect = higher value
[4] = AGP1-GFP expression modulators, hit retest, confirmation, cell-based, flow cytometry, S. cerevisiae, cherry picks (AID 2273);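 further: median GFP channel fluorescence over the whole cell population gate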; conditions: S. cerevisiae AGP1-GFP strain, 3 h, at 10 µM
[5] = modulators of CIT2-GFP expression in yeast, confirmation, S. cerevisiae, GFP fusion, cherry picks, mother/daughter gates (AID 2274); conditions: S. cerevisiae CIT2-GFP strain, flow cytometry, 3 h, at 10 µM, stronger effect = higher value
[6] = compound autofluorescence in yeast s288c, dose response, artefact control for yeast TOR pathway GFP screen, s288c strain (AID 2757;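 active means fluorescence span over the dose series, or activity score, above about 33, limit read from the data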;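 further: thousands of bead-calibrated equivalent soluble fluorophore molecules from median cell fluorescence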); conditions: S. cerevisiae s288c, 520 nm autofluorescence, flow cytometry, 3 h; at 33 µM; stronger effect = higher value; zero means same as solvent-only cells
[7] = measured here: daughter cell gate
[8] = measured here: mother cell gate
[9] = measured here: daughter cell gate response
[10] = measured here: mother cell gate response

Row | SMILES | GFP response vs DMSO [1] | GFP response vs DMSO [1, 7] | GFP response vs DMSO [1, 8] | GFP response relative to DMSO [2] | GFP response relative to DMSO [2, 9] | GFP response relative to DMSO [2, 10] | GFP response vs DMSO [3] | GFP response, % of DMSO [4] | GFP response, % of DMSO [5] | GFP response, % of DMSO [5, 7] | GFP response, % of DMSO [5, 8] | fluorescence change (kMESF span) [6]
1 | Cc1cc(C)nc(S/C=C/C(=O)c2ccccc2)n1 | 100% (inactive) | 101% | 98% | 169% (active) | 151% | 191% | 121% (inactive) | 107% (inactive) | 92.2% (inactive) | 98.4% | 83.8% | 1.02 (inactive)
2 | Cc1c(/C=N/Nc2ccc(C(=O)O)cc2)c2ccccc2n1C | 96.2% (inactive) | 91.3% | 95.8% | 105% (inactive) |  |  | 103% (inactive) | 95.5% (inactive) | 91.7% (inactive) | 81.6% | 82.6% | 
3 | Cc1ccccc1NC(=O)COC(=O)c1cc(=O)c2ccccc2o1 | 99.7% (inactive) |  | 104% | 98.7% (inactive) | 98.7% | 86% | 97.8% (inactive) | 95.4% (inactive) | 104% (inactive) |  |  | 
4 | O=C(c1cccc(COc2ccc(Cl)cc2Cl)c1)N1CCN(c2ccccn2)CC1 | 80% (inactive) | 83.6% |  | 114% (inactive) | 107% | 117% | 103% (inactive) | 86.6% (inactive) | 95.9% (inactive) | 90.2% | 95.6% | 
5 | CCC1CCCCN1S(=O)(=O)c1ccc(C(=O)Nc2nnc(-c3ccccc3Cl)o2)cc1 (stereo not given) | 97.6% (inactive) |  |  | 95.4% (inactive) | 89.6% |  | 102% (inactive) | 101% (inactive) | 98.3% (inactive) |  |  | 
6 | O=C(Nc1nc(-c2ccccc2)cs1)c1cccnc1 | 101% (inactive) | 102% | 101% | 103% (inactive) |  |  | 98.3% (inactive) | 91% (inactive) | 98.3% (inactive) |  |  | 
7 | CC1=C/C(=N\OS(=O)(=O)c2ccccc2)C(C)=CC1=O | 79.2% (inactive) |  | 66.3% | 262% (active) | 136% | 243% | 118% (inactive) | 108% (inactive) | 98.8% (inactive) | 117% | 88.2% | 
8 | CCOC(=O)C(C(=O)OCC)C(C(=O)OCC)N1CCOCC1 (stereo not given) | 74.1% (inactive) |  | 61.4% | 182% (active) | 158% | 165% | 108% (inactive) | 90.2% (inactive) | 86.1% (inactive) | 105% | 72.5% | 
9 | Cc1ccc(C2CCN(C(=S)Nc3cccc(Cl)c3)C2)cc1 (stereo not given) | 96.2% (inactive) | 95.7% | 97.4% | 119% (inactive) |  |  | 97.5% (inactive) | 93.2% (inactive) | 92.1% (inactive) | 90.9% | 95.6% | 
10 | CCOC(=O)c1cc(-c2ccc(/C=C3/C(=O)NC(=O)C(C#N)=C3C)o2)ccc1Cl | 67.6% (inactive) |  | 55.4% | 240% (active) | 141% | 231% | 160% (inactive) | 104% (inactive) | 118% (inactive) | 103% | 101% | 
11 | Cc1cccc(CS(=O)(=O)c2ncc(Cl)c(C(=O)Nc3nnc(C(C)C)s3)n2)c1 | 96.7% (inactive) |  |  | 106% (inactive) | 108% | 105% | 99.3% (inactive) | 102% (inactive) | 103% (inactive) | 99.3% | 104% | 
12 | O=C1C=C(c2ccc(Cl)cc2)C(=O)N1Nc1ccccc1 | 61.9% (inactive) | 89.1% | 51.9% | 96.2% (inactive) |  | 81.9% | 113% (inactive) | 102% (inactive) | 66.5% (inactive) | 99.7% | 53.7% | 0.3 (inactive)
13 | Cc1ccc(-c2nn(C(C)(C)C)c3ncnc(N)c23)cc1 | 46.7% (active) | 43.7% | 46.7% | 175% (active) |  |  | 116% (inactive) | 95.7% (inactive) | 45.8% (inactive) | 62.1% | 43.5% | -0.9 (inactive)
14 | Cc1cc(NCCOCCO)n2ncc(-c3ccc(Cl)cc3)c2n1 | 94.3% (inactive) | 93.1% | 89.1% | 100% (inactive) |  |  | 106% (inactive) | 105% (inactive) | 102% (inactive) | 102% | 96.8% | 
15 | CCCc1ccc(OCC(=O)NNC(=S)NC(=O)c2ccco2)cc1 | 111% (inactive) |  | 97.1% | 259% (active) |  | 226% | 139% (inactive) | 123% (inactive) | 112% (inactive) | 85.2% | 99.3% | 9.67 (inactive)

Source: PubChem BioAssay
